Results reported in PubChem BioAssay AID1347420 (Sanford-Burnham Center for Chemical Genomics, 2020).
Hit rate of the full screen: of about 1,300 compounds, about 980 (75%) were called active. Inconclusive results (about 4%) are left out. The list shows a part of the results.

Each compound was assayed against Sulfhydryl oxidase 1 (Homo sapiens) (UniProt O00391) (assay: QSOX1 enzyme inhibitors, primary screen, biochemical, HyperBlu H2O2 luminescence, HTS (AID 1347420; further: values above 100% were filed as inconclusive)). Conditions: recombinant QSOX1, HyperBlu H2O2 luminescence, at 12.5 µM, hits give high values; active = any value above zero unless noted.
Sequence of Sulfhydryl oxidase 1 (Homo sapiens) (O00391 whole entry, looked up): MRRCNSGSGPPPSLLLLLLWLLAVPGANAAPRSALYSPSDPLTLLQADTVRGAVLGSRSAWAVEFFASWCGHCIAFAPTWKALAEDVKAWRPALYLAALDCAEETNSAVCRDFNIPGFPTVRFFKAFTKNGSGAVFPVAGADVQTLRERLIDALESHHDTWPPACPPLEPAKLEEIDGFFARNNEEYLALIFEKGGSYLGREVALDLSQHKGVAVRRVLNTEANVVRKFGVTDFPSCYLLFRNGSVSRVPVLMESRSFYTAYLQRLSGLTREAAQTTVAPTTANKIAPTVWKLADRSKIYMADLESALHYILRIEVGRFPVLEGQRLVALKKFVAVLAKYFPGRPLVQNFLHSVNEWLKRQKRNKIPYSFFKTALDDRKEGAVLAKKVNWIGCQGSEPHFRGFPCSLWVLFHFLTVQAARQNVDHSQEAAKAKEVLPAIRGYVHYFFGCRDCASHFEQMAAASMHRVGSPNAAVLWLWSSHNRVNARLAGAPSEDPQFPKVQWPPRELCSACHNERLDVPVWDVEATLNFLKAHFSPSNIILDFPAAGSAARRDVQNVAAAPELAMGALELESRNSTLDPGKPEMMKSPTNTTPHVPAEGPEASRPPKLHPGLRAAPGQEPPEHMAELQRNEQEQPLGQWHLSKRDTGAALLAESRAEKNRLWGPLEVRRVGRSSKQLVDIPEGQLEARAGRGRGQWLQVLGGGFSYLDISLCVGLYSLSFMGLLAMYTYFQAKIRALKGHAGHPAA
With O=C(O)[C@@H]1CCN1 the inhibition was 18.9% (active). COc1ccccc1N1CCNCC1 was tested, and the inhibition was -0.1% [setting not given] (inactive). NC(=O)c1cc(N2CC2)c([N+](=O)[O-])cc1[N+](=O)[O-] was tested, and the inhibition was 15.2% (active). CCS(=O)(=O)Nc1cccc(C(=C2CCCCC2)c2cnc[nH]2)c1 was tested, and the inhibition was 14.3% (active). In the case of CCCN(CCC)C1CCc2cccc(O)c2C1 (configuration not stated), the inhibition is reported as 5.5% (active). OC1CCCCC1N1CCC(c2ccccc2)CC1 (configuration not stated) was tested, and the inhibition was 6.2% [setting not given] (active). CC(N)Cc1c[nH]c2ccc(OCc3cccs3)cc12 (configuration not stated) was tested, and the inhibition was -4.1% [setting not given] (inactive). For Cc1nccc2c1[nH]c1ccccc12, the inhibition was 8.6% [setting not given] (active). In the case of NC(N)=Nc1ccc2[nH]c3c(c2c1)C[C@@]1(O)[C@H]2Cc4ccc(O)c5c4[C@@]1(CCN2CC1CC1)[C@H]3O5, the inhibition is reported as 18.5% [setting not given] (active). In the case of NC(Cn1oc(=O)[nH]c1=O)C(=O)O (configuration not stated), the inhibition is reported as -10.8% (inactive). O=C1/C(=C/c2ccccc2)C[C@@]2(O)[C@H]3Cc4ccc(O)c5c4[C@@]2(CCN3CC2CC2)[C@H]1O5 was tested, and the inhibition was 32.8% [setting not given] (active). Cc1[nH]c2ccc(O)cc2c1CCN was tested, and the inhibition was 79.3% [setting not given] (active). In the case of COc1ccc2c(c1O)-c1cccc3c1[C@@H](C2)N(C)CC3, the inhibition is reported as 39% (active). In the case of CCCC(C)(COC(N)=O)COC(=O)NC(C)C (configuration not stated), the inhibition is reported as -3.5% [setting not given] (inactive). N=C(N)c1ccc(CS(=O)(=O)F)cc1 was tested, and the inhibition was 7.2% (active). For O=C(O)Cc1cnc[nH]1, the inhibition was 5.5% (active). For CN1CC[C@@]2(C)c3cc(OC(=O)Nc4ccccc4)ccc3N(C)[C@@H]12, the inhibition was 41.8% (active). O=C(Cc1ccc(Cl)c(Cl)c1)N1CCCCC1CN1CCCC1 (configuration not stated) was tested, and the inhibition was 2.1% (active). In the case of Nc1ccncc1, the inhibition is reported as 22.3% [setting not given] (active). c1ccc2c(N3CCNCC3)cccc2c1 was tested, and the inhibition was 3% (active). With CCOC(=O)c1ncn2c1[C@@H]1CCCN1C(=O)c1cc(OC)ccc1-2 the inhibition was 13.3% (active). In the case of CC(C)[C@H]1CN[C@H](C(=O)O)[C@H]1CC(=O)O, the inhibition is reported as 23.9% (active). With O=C(CCCN1CCC2(CC1)C(=O)NCN2c1ccccc1)c1ccc(F)cc1 the inhibition was 7.6% [setting not given] (active). C/C(O)=C(\C#N)C(=O)Nc1cc(Br)ccc1Br was tested, and the inhibition was -6.8% (inactive). For O=c1[nH]oc2c1CCNC2, the inhibition was 8.4% (active). With NCCc1ccc(O)cc1 the inhibition was 14.4% [setting not given] (active). In the case of C[C@]12N[C@H](Cc3ccccc31)c1ccccc12, the inhibition is reported as -13.1% [setting not given] (inactive).
